# Screening data: PubChem BioAssay, National Center for Advancing Translational Sciences (NCATS)
# HT1080NT lethal = kills 2HG-producing HT-1080-NT fibrosarcoma cells; HT-1080-NT fibrosarcoma viability, CellTiter-Glo ATP luminescence, 48 h; Potency, µM (doses to about 46.1 µM), without a hit: top-dose activity, negative = less viability, actives largely listed as cytotoxic; 1.6% of 360,000 active; AID 686970;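 further: NT is the 2HG producing partner of a matched IDH1 knockdown line; potency means the concentration at half of the fitted maximal effect; 0% = DMSO-treated cells and -100% = media-only wells without cells; nearly all actives have a fitted effect of over 55% in size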
#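 HT-1080-NT; 750 cells/well; 5% FBS RPMI; 48 h compound, 37 degrees C; CellTiter-Glo luminescence; curve fitting and curve-class assignment.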
# DT40 TDP1 CPT = DT40-hTDP1 cell growth loss with CPT; 12% of 420,000 active; AID 686979; Potency, µM (highest dose often 46.2 µM), without a hit: at the top dose activity change, negative = growth inhibition, actives largely listed as inhibitors; chicken DT40 Tdp1-/-;hTDP1 cells + 20 nM CPT, ATP luminescence, 48 h; further: potency means the concentration at half of the fitted maximal effect; nearly all actives have a fitted effect of over 55% in size
#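 Chicken DT40 Tdp1-/- cells stably complemented with human TDP1 were seeded at 400 cells/well in medium containing 20 nM camptothecin, exposed to pin-transferred compounds, and grown at 37 °C for at least 48 hr. Viability was read as ATP luminescence.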
# IL-1B inflam inh = inflammasome signaling inhibition, IL-1 beta readout | THP-1 LPS/ATP IL-1B secretion, AlphaLISA, 16 h; stronger effect = lower value | activity change, % at 57.5 µM | 4.7% of 360,000 active | AID 743279; in the data active means activity change below about -50%; inconclusive means mostly about -30% to -49%
#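 Secreted IL-1B measured by AlphaLISA bead assay after 16 h compound exposure of THP-1 cells; compounds (final up to 57.5 uM) added 1 h before LPS (250 ng/mL) and ATP (1.25 mM) stimulation; lower signal means less secretion.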
# HT1080 IDH1KD tx = kills HT-1080 cells with IDH1 knockdown; HT-1080 IDH1 knockdown viability, ATP luminescence, 48 h; Potency, µM (highest dose often 46.1 µM), for the others: top-dose activity, negative = toxicity, hits mostly cytotoxic; 2% of 360,000 active; AID 686971;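 further: potency means the concentration at half of the fitted maximal effect; 0% = DMSO wells and -100% = cell-free medium wells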
#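 Assay cells: HT-1080 with IDH1 knockdown, 750 per well, RPMI/5% FBS. Exposure: 48 h at 37 °C following 2 h pre-incubation. Read: CellTiter-Glo luminescence; fitted concentration-response, curve class assigned.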
# 12-LOX inh = blocks human arachidonate 12S-lipoxygenase; purified 12hLO, xylenol orange hydroperoxide absorbance; Potency, µM (titrated, usually from 108 µM), for inactives: at the highest dose activity change, negative = inhibition, most hits filed as inhibitors; 1.1% of 580,000 active; further: potency means the concentration at half of the fitted maximal effect
# Target sequence (P18054 whole entry, looked up): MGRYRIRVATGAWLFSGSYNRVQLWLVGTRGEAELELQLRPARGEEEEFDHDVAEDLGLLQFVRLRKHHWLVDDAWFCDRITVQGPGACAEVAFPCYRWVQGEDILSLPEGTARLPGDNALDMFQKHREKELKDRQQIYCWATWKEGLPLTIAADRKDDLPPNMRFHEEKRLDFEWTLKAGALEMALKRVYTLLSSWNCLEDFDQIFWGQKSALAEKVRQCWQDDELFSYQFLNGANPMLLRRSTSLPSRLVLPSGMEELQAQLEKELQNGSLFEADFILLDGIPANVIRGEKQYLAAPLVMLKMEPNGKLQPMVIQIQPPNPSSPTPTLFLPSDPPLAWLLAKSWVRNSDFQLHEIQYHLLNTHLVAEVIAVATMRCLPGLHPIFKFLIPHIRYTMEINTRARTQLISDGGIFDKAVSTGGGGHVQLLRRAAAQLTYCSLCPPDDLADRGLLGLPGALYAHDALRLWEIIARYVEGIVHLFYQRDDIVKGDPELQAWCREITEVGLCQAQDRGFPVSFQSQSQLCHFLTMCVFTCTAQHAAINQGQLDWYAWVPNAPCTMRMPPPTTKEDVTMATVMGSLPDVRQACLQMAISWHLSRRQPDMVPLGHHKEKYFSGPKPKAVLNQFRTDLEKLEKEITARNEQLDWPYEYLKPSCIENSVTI
#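 Purified human 12hLO (150 nM final) in 25 mM Hepes, 0.01% Triton X-100, pH 7.0 was preincubated 15 min at room temperature with compound. Then 40 uM arachidonic acid was added, 30 min. Hydroperoxide was read by Fe-XO absorbance ratio 573/405 nm.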
# TDP1 cell noCPT = qHTS for Inhibitors of human tyrosyl-DNA phosphodiesterase 1 (TDP1): qHTS in cells in absence of CPT; DT40 Tdp1-/- hTDP1 cells, no CPT, ATP luminescence, 48 h; Potency, µM (series often up to 46.2 µM), for the others: top-dose activity change, negative = growth inhibition, usual class: inhibitors; 15% of 420,000 active; AID 686978, 2013; further: potency means the concentration at half of the fitted maximal effect; nearly all actives have a fitted effect of over 55% in size
#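 No-CPT arm: Tdp1-/-;hTDP1 DT40 cells (400/well) plus compounds, incubated ≥48 hr at 37 °C. Readout CellTiter-Glo luminescence.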
# The depositor's hits bear a star; ? = inconclusive; . = no result given. Shown is part of a subset that was picked to be rich in hits. Unless noted, the call rests on the fitted dose curve; in most records, active means well fitted curve in the direction sought with a large enough effect; inconclusive means small, poorly fitted or top-dose-only effect, or another doubt; inactive means no such curve, though single readings can be large; an effect the other way counts as inactive or inconclusive. Unless noted, on the % scale 0 is the no-effect control and ±100 the full control effect.
SMILES,HT1080NT lethal,DT40 TDP1 CPT,IL-1B inflam inh,HT1080 IDH1KD tx,12-LOX inh,TDP1 cell noCPT
Nc1cccc(C(=O)c2ccc(F)cc2)c1,.,.,.,.,28%,.
CCOCCc1nn2c(=O)cc(COC(=O)c3ccc(NC(=O)C4CCCCC4)cc3)nc2s1,.,?,.,.,-22%,?
COc1ccc(CNC(=O)Cc2cccc(C(F)(F)F)c2)cc1OC,.,.,.,.,-27%,.
COc1ccc(Cl)cc1NC(=S)NCCC(c1ccccc1)c1ccccc1,3%,23µM*,5,1%,32µM*,23µM*
Cc1ccc(S(=O)(=O)N2CCCC(Cn3cnc4cccnc43)C2)c(C)c1 (stereo not drawn),.,.,.,.,-12%,.
CCC1COCCN1Cc1cn(-c2ccccc2)nc1-c1ccc(OC)cc1F (stereo not drawn),.,.,.,.,14%,.
CN1CCc2c(sc(NC(=O)CSc3ccccc3)c2-c2nc3ccccc3s2)C1,.,?,.,.,-18%,21µM*
Cc1c(C)c(C)c(S(=O)(=O)Nc2cc(Cl)ccc2C(=O)N(C)C)c(C)c1C,.,.,.,.,40µM*,.
CN(CC(=O)Nc1ccc(C#N)cc1)Cc1ccc(Cl)cc1,?,?,-10,?,?,?
COc1cc(NC(=O)C[n+]2ccc(C(=O)c3ccccc3)cc2)cc(OC)c1,1%,23µM*,-21,-2%,-8%,13µM*
CC(C)NC(=O)CNC(=O)CCc1ncc(-c2ccccc2)o1,.,.,.,.,7%,.
Cc1nn2c(=O)cc(COC(=O)c3ccc(NC(=O)C4CCCCC4)cc3)nc2s1,.,?,.,.,?,9.2µM*
CCOc1ncccc1C(=O)OCC(=O)c1cccs1,25%,-26%,12,5%,15%,-10%
N=C(N)c1ccc(OCc2ccncc2)cc1,.,.,.,.,8.9µM*,.
Cc1ccc(CS(=O)Cc2ccc(C(=O)NC3CCCCCC3)o2)cc1 (stereo not drawn),1%,-29%,-26,-5%,0%,-9%
COc1ccc(-c2cc(C(=O)N(C)CC(=O)Nc3cccc(F)c3)c3ccccc3n2)cc1,-35%,16µM*,-56*,?,?,?
Cc1cccc(C)c1OCc1cc(C(=O)N(Cc2nccn2C)C(C)C)no1,2%,15µM*,6,-7%,3%,10µM*
CCC1(C(=O)Nc2ccc(C)cc2)CCCCC(=O)N1 (stereo not drawn),.,.,.,.,14%,.
CN1CCc2nc(SCC(=O)Nc3ccc(Cl)cc3)c(C#N)cc2C1,-19%,?,-7,-23%,5.6µM*,?
N#Cc1ccc(NC(=O)NCc2ccccn2)cc1,.,.,.,.,3%,.
COc1ccc(Cl)cc1NC(=S)NCCO,5%,32%,-2,-1%,-21%,-11%
CCn1nc(C)c(C2C(C#N)=C(N)Oc3n[nH]c(C)c32)c1C (stereo not drawn),12%,3%,-5,9%,10%,-23%
Cn1c(=O)c2cc(C(=O)N3CCN(c4cccc(C(F)(F)F)c4)CC3)sc2c2ccccc21,.,?,.,.,1%,3.7µM*
CC(C)(C)NC(=O)N1CC[C@H]2C(=O)NCCCCCN(Cc3cccnc3)[C@@H]2C1,.,.,.,.,20%,.
CCn1nc(C)cc1C(=O)N1CCCC(C(=O)c2ccc(Oc3ccccc3)cc2)C1 (stereo not drawn),-4%,?,-5,1%,-8%,?
